From PubChem BioAssay (Tox21) come the findings set out here.

The source made the active and inactive calls. A call without a number means that no potency is given here. The call rests on the fitted dose curve.
Potency means the concentration at half of the fitted maximal effect.

The nature of this experiment: qHTS assay to identify small molecule agonists of the sonic hedgehog signaling (Shh) pathway (AID 1259368). Further: nearly all actives have a fitted effect of over 15% in size. As to conditions: NIH/3T3 Gli1-Luc reporter, luciferase, 24 h; series mostly up to 92.4 µM. The text has this: National Center for Advancing Translational Sciences [NCATS]
NIH Chemical Genomics Center [NCGC]
U.S. Environmental Protection Agency [EPA]
National Institutes of Environmental Health Sciences [NIEHS]
National Toxicology Program [NTP]
The sonic hedgehog (Shh) pathway is essential for normal embryonic development. Dysregulation of the Shh pathway can cause severe developmental defects in organs. Therefore chemicals that interfere with the pathway are potential developmental toxicants. A cell line designated 3T3Gli1-Luc (DMB/OARSA/CFSAN/FDA, Laurel, MD), a NIH/3T3 derived clone containing stably integrated Gli1-Luc reporter is used to detect chemical interference of the Shh pathway, by changes in the expression of the firefly Luc gene under the control of the Gli1 transcriptional response element. This cell line was used to screen Tox21 libraries for identifying and prioritizing the potential developmental toxicants that interfere Shh pathway.
3T3 Gli1-Luc cells were dispensed at 2,000 per well in 5uL of culture medium into white solid bottom 1536-well plates (Greiner Bio-One, Monroe, NC) using a Multidrop Combi (Thermo Scientific, Waltham, MA) dispenser. The assay plates were incubated at 37 C and 5% CO2 for 4hr, and then 23nL of compounds dissolved in DMSO and positive control were transferred using a Pintool station (Wako, San Diego, CA). The assay plates were incubated at 37C and 5% CO2 for 24hr. For luciferase read, 4uL of Amplite Luciferase reporter gene assay reagent (AAT Bioquest, Inc. Sunnyvale, CA) was added to each well of the assay plates using Flying Reagent Dispenser (FRD, Aurora Discovery, San Diego, CA) and incubated at room temperature for 30min. The luminescence signal was measured using a ViewLux plate reader (Perkin Elmer, Shelton, CT).
Consider `O=Cc1ccccc1C=O`, for which the Potency result was “inactive”.

For the molecule `O=[Se](O)O`, the Potency result is “inactive”.

For the molecule `CCC(Cc1c(I)cc(I)c(N)c1I)C(=O)O` (stereo not given), the Potency result was “inactive”.

Consider `O=C(O)CCCCCCCCCCCC(=O)O`, for which the Potency entry was “inactive”.

Take `CCc1cccc2c3c([nH]c12)C(CC)(CC(=O)O)OCC3` (stereo not given): the Potency result is “inactive”.

As to `Cc1ccc([N+](=O)[O-])c(C)c1`, the Potency entry is “inactive”.

On to `Clc1ccc(Sc2cc(Cl)c(Cl)cc2Cl)cc1`, for which the Potency entry is “inactive”.

As to `NCCN`, the Potency entry was “inactive”.

As to `C1CN(SSN2CCOCC2)CCO1`, the Potency entry is “inactive”.

As for `COc1cc([C@H]2Oc3cc([C@H]4Oc5cc(O)cc(O)c5C(=O)[C@@H]4O)ccc3O[C@@H]2CO)ccc1O`, the Potency result is “inactive”.

As for `CC1(C)C(C=C(Cl)Cl)C1C(=O)OCc1cccc(Oc2ccccc2)c1` (stereo not given), the Potency entry was “inactive”.

For `CCCCCCCC/C=C\CCCCCCCC(=O)O`, the Potency result was “inactive”.

As to `C=C[C@@]1(C)CC(=O)[C@]2(O)[C@@]3(C)[C@@H](O)CCC(C)(C)[C@@H]3[C@H](O)[C@H](OC(C)=O)[C@@]2(C)O1`, the Potency entry is “inactive”.

With `O=C(O)c1ccc(O)cc1`, the Potency result was “inactive”.

On to `CC(=O)Oc1ccc(C(c2ccc(OC(C)=O)cc2)c2ccccn2)cc1`, for which the Potency result was “inactive”.

In the case of `CC1=CC(C)(C)Nc2ccccc21`, the Potency entry is “inactive”.

Turning to `Nc1ccc2c(c1)C(=O)c1ccccc1C2=O`, the Potency was 864 nM (active).

Turning to `Nc1ccc(N)c(Cl)c1`, the Potency entry was “inactive”.

With `Cc1ccc(/C(=C\CN2CCCC2)c2ccccn2)cc1`, the Potency result was “inactive”.

For `Cc1ccc(C(C)(C)C)cc1`, the Potency entry was “inactive”.

For `NCCOCCO`, the Potency entry is “inactive”.

Turning to `O=C(O)COCCN1CCN(C(c2ccccc2)c2ccc(Cl)cc2)CC1` (stereo not given), the Potency entry was “inactive”.

Turning to `C=CN1CCCC1=O`, the Potency entry is “inactive”.

For the molecule `CC(=O)Nc1ccc2c(c1)Cc1cc(NC(C)=O)ccc1-2`, the Potency entry is “inactive”.

Take `C/C=C/C(=O)N(CC)c1ccccc1C`: the Potency entry was “inactive”.

With `COC(=O)CC(=O)OC`, the Potency entry was “inactive”.

On to `FC(F)(F)C(Cl)Br` (stereo not given), for which the Potency result was “inactive”.

On to `COC(=O)C(C)Oc1ccc(Oc2ncc(C(F)(F)F)cc2Cl)cc1` (stereo not given), for which the Potency result was “inactive”.

`Cc1ccc(S(=O)(=O)NCl)cc1`: the Potency entry is “inactive”.

With `ClC/C=C/CCl`, the Potency entry is “inactive”.

On to `C=CCOC(=O)C(=C)C`, for which the Potency entry is “inactive”.

As for `CC1(C)O[C@@H]2C[C@H]3[C@@H]4C[C@H](F)C5=CC(=O)C=C[C@]5(C)[C@@]4(F)[C@@H](O)C[C@]3(C)[C@]2(C(=O)CO)O1`, the Potency entry was “inactive”.

In the case of `Oc1ccc(C(c2ccc(O)cc2)C(Cl)(Cl)Cl)cc1`, the Potency result is “inactive”.

Take `OC[C@@H](O)[C@@H](O[C@@H]1O[C@H](CO)[C@H](O)[C@H](O)[C@H]1O)[C@H](O)[C@@H](O)CO`: the Potency entry was “inactive”.

In the case of `C[C@]12C=CC(=O)C=C1CC[C@H]1[C@@H]3C[C@@H](O)[C@](O)(C(=O)CO)[C@@]3(C)C[C@H](O)[C@@]12F`, the Potency result is “inactive”.

As for `Nc1cc(Cl)c(N)c(Cl)c1`, the Potency entry is “inactive”.

Regarding `CNC[C@H](O)c1ccc(O)c(O)c1`, the Potency result was “inactive”.

Regarding `CC(=O)Oc1c(C)c(C)c2c(c1C)CC[C@@](C)(CCC[C@H](C)CCC[C@H](C)CCCC(C)C)O2`, the Potency entry was “inactive”.

For `CC1(C)NC(=O)N(c2ccc([N+](=O)[O-])c(C(F)(F)F)c2)C1=O`, the Potency entry is “inactive”.

Consider `CC/C=C\C/C=C\C/C=C\CCCCCCCC(=O)O`, for which the Potency result was “inactive”.
